For 95 compounds, PGE2 EC50 with compound results are on record in PubChem BioAssay AID1421 (Emory University Molecular Libraries Screening Center, 2008).

The campaign covered roughly 1,300 compounds. About 140 (11%) were called active. How the calls were made is not given here. Only a sample is shown. Results with a measured potency or affinity are listed apart.

Sequence of Prostaglandin E2 receptor EP2 subtype (Homo sapiens) (P43116 whole entry, looked up): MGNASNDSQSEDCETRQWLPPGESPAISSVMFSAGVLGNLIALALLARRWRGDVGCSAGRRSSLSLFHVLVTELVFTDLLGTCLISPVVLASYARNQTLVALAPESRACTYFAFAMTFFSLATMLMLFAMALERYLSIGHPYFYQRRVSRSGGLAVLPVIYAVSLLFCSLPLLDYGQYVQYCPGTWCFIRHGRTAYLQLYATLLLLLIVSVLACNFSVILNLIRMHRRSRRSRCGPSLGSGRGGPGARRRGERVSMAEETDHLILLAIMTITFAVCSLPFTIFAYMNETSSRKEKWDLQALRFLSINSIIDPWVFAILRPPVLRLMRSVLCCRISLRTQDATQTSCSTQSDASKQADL

This experiment addresses Prostaglandin E2 receptor EP2 subtype (Homo sapiens) (UniProt P43116). Nature of the experiment: EP2 receptor modulators, dose response, cell-based, human EP2, PGE2 EC50 shift (AID 1421). Particulars: EP2-expressing cells, PGE2 EC50 shift by compound; at 20 µM.
Take `OCCCNc1nc(-c2ccc(Cl)cc2)nnc1-c1ccc(Br)cc1`: the PGE2 EC50 with compound is 1.44 nM (inactive).
As to `CC(OC(=O)c1oc2ccccc2c1COc1ccccc1)C(=O)NC(N)=O` (stereo not given), the PGE2 EC50 with compound is 0.23 nM (inactive).
As to `CCOc1ccccc1NC(=O)c1ccccc1-c1nc(-c2ccccc2)no1`, the PGE2 EC50 with compound is 0.4 nM (inactive).
The figure for `Cc1onc(-c2ccccc2Cl)c1-c1nc(-c2ccncc2)no1` is 0.49 nM (inactive); for `Cc1nn2c(N3CCN(C(=O)c4ccco4)CC3)cc(C(C)(C)C)nc2c1-c1ccccc1` it is 1.08 nM (inactive); for `Cc1ccc(NCc2n[nH]c(=S)n2Cc2ccccc2)cc1Cl` it is 0.64 nM (inactive).
On to `O=C(O)/C=C/c1ccccc1Oc1ccc(Cl)cc1Cl`, for which the PGE2 EC50 with compound is 1.45 nM (inactive).
The figure for `COc1cc2c(cc1OC)-c1cc(Nc3ccc4c(c3)OCCO4)nc(=O)n1CC2` is 0.72 nM (inactive); for `COc1ccc(OC)c(/C=C/C(=O)N2CCCc3ccccc32)c1` it is 0.28 nM (inactive); for `C=C(C)Cn1c(C)cc(C)c(S(=O)(=O)c2ccc(C)cc2)c1=O` it is 0.32 nM (inactive).
In the case of `COC(=O)c1c(NC(=O)CSc2nnc(-c3ccco3)n2Cc2ccccc2)sc(C)c1C` it was 0.82 nM (inactive); in that of `CCc1cc2cc3c(cc2nc1SCC(=O)OC(C)C)OCO3`, 0.14 nM (inactive).
The figure for `CCOC(=O)C1CCN(c2c(C(=O)c3ccccc3)cnc3ccc(CC)cc23)CC1` is 0.81 nM (inactive); for `O=c1[nH]c2ccc(Br)cc2c(-c2ccccc2)c1N1CCOCC1` it is 0.39 nM (inactive).
Consider `O=c1[nH]c2ccc(Cl)cc2c(-c2ccccc2)c1N1CCN(c2ccccn2)CC1`, for which the PGE2 EC50 with compound is 0.62 nM (inactive).
Regarding `CCOC(=O)C1CCN(c2c(C(=O)c3ccccc3)cnc3ccc(Cl)cc23)CC1`, the PGE2 EC50 with compound was 0.39 nM (inactive).
In the case of `O=C(Nc1cccc2cccnc12)c1ccc(Br)o1` it was 0.36 nM (inactive); in that of `CCOP(=O)(OCC)c1nc(/C=C/c2ccccc2)oc1NCc1ccccc1`, 0.52 nM (inactive); in that of `CC1CCCN(C(=O)CSc2cnc3ccccc3n2)C1` (stereo not given), 1.42 nM (inactive).
In the case of `CCOC(=O)c1c(N)sc2c1CCC(CC)C2` (stereo not given) it was 0.46 nM (inactive); in that of `COCC(=O)Nc1sc2c(c1C(=O)OC)CCC(C)C2` (stereo not given), 0.38 nM (inactive).
Consider `CCn1nnnc1SCC(=O)Nc1cccc(C)n1`, for which the PGE2 EC50 with compound is 1.23 nM (inactive).
The figure for `COc1cccc(C2=NN(C(=O)c3cccs3)C(O)(C(F)(F)F)C2)c1` (stereo not given) is 0.25 nM (inactive); for `S=C(Nc1ccccc1Cl)N(Cc1ccccc1)Cc1ccccn1` it is 0.41 nM (inactive).
In the case of `CN(C)c1nccc(N(Cc2ccccc2)Cc2ccccc2)c1C#N` it was 0.29 nM (inactive).
Consider `Cc1ccc(C(C)C)c(OCCn2c(=O)oc3ccccc32)c1`, for which the PGE2 EC50 with compound was 0.33 nM (inactive).
The figure for `CC(C)(C)C1CCc2onc(C(=O)Nc3cccnc3)c2C1` (stereo not given) is 0.4 nM (inactive).
In the case of `c1ccc(C2Nc3ccccc3Oc3ccccc32)cc1` (stereo not given) it was 0.21 nM (inactive); in that of `O=C(NCCC1=CCCCC1)c1cccc2c1C(=O)N(C1CCCCC1)C2`, 1.89 nM (inactive); in that of `Cc1ccc(S(=O)(=O)N2c3ccccc3OCC2C(C)(C)C)cc1` (stereo not given), 0.14 nM (inactive).
In the case of `Cc1ccc2c(c1)N(S(=O)(=O)c1ccc(F)cc1)C(C(C)(C)C)CO2` (stereo not given) it was 0.45 nM (inactive); in that of `CCC(=O)N(CC)c1nc(-c2cc(OC)ccc2OC)cs1`, 0.24 nM (inactive).
As for `CCCOP(=O)(OCCC)c1nc(-c2ccccc2)oc1NCc1ccccc1`, the PGE2 EC50 with compound is 0.15 nM (inactive).
Turning to `CCOc1ccc(OCC)c(NC(=O)CN2CCN(c3cccc(C)c3)CC2)c1`, the PGE2 EC50 with compound is 0.86 nM (inactive).
The figure for `O=C(O)c1cc(C(=O)O)cc(N2C(=O)c3ccccc3C2=O)c1` is 0.39 nM (inactive).
For `O=c1c2ccccc2c(-c2ccccc2)nn1Cc1c(Cl)cccc1Cl`, the PGE2 EC50 with compound is 0.41 nM (inactive).
On to `O=C1CCCc2ccccc2N1Cc1c(Cl)cccc1Cl`, for which the PGE2 EC50 with compound is 0.64 nM (inactive).
The figure for `CN(Cc1cccs1)c1nc(-c2cccnc2)nc2ccccc12` is 0.64 nM (inactive); for `CC(C)CCn1c(O)c(N=NC(=O)c2ccco2)c2ccccc21` it is 0.33 nM (inactive).
The figure for `CCCCn1c(C)cc(C)c(S(=O)(=O)c2ccccc2C)c1=O` is 0.31 nM (inactive); for `CC(C)CCn1c(Oc2ccc(Cl)cc2)nc2c1c(=O)n(C)c(=O)n2C` it is 0.31 nM (inactive).
The figure for `O=c1c2ccccc2c2ccccc2c(=O)n1Cc1ccco1` is 0.45 nM (inactive); for `CCCN(CCC)C(C)C(=O)NCC1(c2ccccc2)CCCC1` (stereo not given) it is 0.23 nM (inactive); for `CCSc1nc2ccccc2n1Cc1ccccc1F` it is 0.31 nM (inactive).
On to `CC1CCN(C(C)C(=O)Nc2ccccc2-c2ccccc2)CC1` (stereo not given), for which the PGE2 EC50 with compound was 0.26 nM (inactive).
In the case of `Cc1ccc(S(=O)(=O)NCC(=O)OCN2C(=O)c3ccccc3C2=O)cc1` it was 2.7 nM (inactive).
In the case of `Cc1ccc(S(=O)(=O)c2ccc(Oc3cccc(C)c3)cc2)cc1` it was 0.66 nM (inactive).
As to `COc1ccc(OCC(=O)NC(=S)Nc2ccc3c4c(cccc24)CC3)cc1`, the PGE2 EC50 with compound was 11.2 nM (inactive).
The figure for `c1ccc(Nc2nc(N3CCNCC3)nc(N3CCOCC3)n2)cc1` is 0.98 nM (inactive).
For the compound `CN(C)c1nc(N2CCOCC2)nc(N(c2ccccc2)c2ccccc2)n1`, the PGE2 EC50 with compound was 0.59 nM (inactive).
The figure for `Cc1cnn(-c2nc(-c3ccccc3)cc(-c3ccccc3)n2)c1` is 0.56 nM (inactive); for `COc1ccc(-c2cc(C(F)(F)F)n3nc(C(=O)N(C)Cc4ccccc4)cc3n2)cc1OC` it is 0.42 nM (inactive); for `COc1ccc(-c2cc(C(F)(F)F)nc(NC3CCCC3)n2)cc1OC` it is 0.54 nM (inactive).
The figure for `COc1ccc(C2=Nn3c(nnc3-c3ccccc3)SC2)cc1OC` is 0.88 nM (inactive); for `CC(=O)c1sc2nc(-c3ccc(C)cc3)c3c(c2c1N)CCCC3` it is 0.52 nM (inactive); for `O=C(/C(=C/O)N=Nc1ccccc1)c1cccs1` it is 2.24 nM (inactive).
The figure for `COCCOC(=O)c1c(C)oc2ccc(OCc3ccccc3)cc12` is 0.53 nM (inactive); for `c1ccc(Oc2nc3ccccc3n3cccc23)cc1` it is 0.38 nM (inactive).
On to `Cc1cc(C)c2c(n1)sc1c(=O)n(Cc3ccccc3Cl)nnc12`, for which the PGE2 EC50 with compound was 0.29 nM (inactive).
In the case of `O=C1c2ccccc2OC2(C=Cc3ccccc3O2)N1Cc1ccccc1` (stereo not given) it was 0.27 nM (inactive); in that of `Clc1ccc(-c2nn3c(-c4ccccc4)nnc3s2)cc1`, 1.36 nM (inactive); in that of `CCCCOC(=O)Sc1nc2ccccc2o1`, 2.08 nM (inactive).
The figure for `COc1ccc(-c2cc(C(F)(F)F)nc(NCc3ccco3)n2)cc1OC` is 0.48 nM (inactive).
For the compound `COc1ccc(C(=O)NCCCN2CCOCC2)cc1OC`, the PGE2 EC50 with compound is 0.55 nM (inactive).
In the case of `CC(=O)Oc1c2c(c3c(c1CC=C(C)C)O[C@]14C(=C[C@@H]5CC1C(C)(C)OC4(C/C=C(\C)C(=O)O)C5=O)C3=O)OC(C)(CCC=C(C)C)C=C2` (stereo not given in full) it was 7.31 nM (inactive); in that of `O=c1cc2c(nn1Cc1c(Cl)cccc1Cl)-c1ccccc1CC2`, 0.74 nM (inactive).
The figure for `O=c1cc(N2CCCCC2)c(-c2ccccc2)nn1Cc1c(Cl)cccc1Cl` is 1.07 nM (inactive); for `Cc1ccc(Oc2nc(-c3ccccc3)ncc2S(C)(=O)=O)cc1` it is 0.58 nM (inactive).
In the case of `O=C(O)c1ccc(CNCc2cccc(Cl)c2Cl)cc1` it was 1.05 nM (inactive).
Turning to `CCOC(=O)C1=CN(CC2CCCO2)C=C(C(=O)OCC)C1c1ccccc1C(F)(F)F` (stereo not given), the PGE2 EC50 with compound was 0.31 nM (inactive).
The figure for `C=CCC1(C)C(=O)N(c2ccccc2)c2ccccc21` (stereo not given) is 0.38 nM (inactive).
For the compound `Brc1cccc(-c2nnc(SCc3ccon3)n2-c2ccccc2)c1`, the PGE2 EC50 with compound was 0.48 nM (inactive).
In the case of `COc1ccc(Oc2cc(C(F)(F)F)nc(N(C)C)n2)cc1` it was 0.6 nM (inactive).
In the case of `Cc1cc(C)n(-c2nc(C)nc3c2cnn3-c2ccccc2)n1` it was 0.41 nM (inactive); in that of `COC(=O)c1ccc(-c2ccco2)n1Cc1cccc(C)c1`, 0.17 nM (inactive); in that of `Cc1nn(Cc2c(Cl)cccc2Cl)c(C)c1C(=O)NCc1ccc(C)n1C`, 0.76 nM (inactive).
The figure for `O=C(CSc1nc2cc(Cl)ccc2s1)N1CCCc2ccccc21` is 0.24 nM (inactive); for `C/C(=N\N=C(c1ccccc1)c1ccccc1)c1ccco1` it is 0.47 nM (inactive); for `CCOC(=O)c1ccccc1NC1c2ccccc2C(=O)N1c1cc(C)ccn1` (stereo not given) it is 0.34 nM (inactive).
As to `CCOc1ccccc1Cn1c(=O)oc2ccc(C)cc21`, the PGE2 EC50 with compound is 0.36 nM (inactive).
The figure for `CCOc1ccccc1NC(=O)c1c(Br)cnn1C` is 0.79 nM (inactive).
The figure for `O=C(CSc1ncnc2c1oc1ccccc12)Nc1cccc(F)c1` is 2.94 nM (inactive); for `COc1ccc(Nc2nc(-c3cc4cccc(OC)c4oc3=O)cs2)cc1` it is 0.92 nM (inactive); for `COc1cccc(/C=N/c2oc(-c3ccccc3)cc2C#N)c1O` it is 8.67 nM (inactive).
With `O=C(CSc1nnc(COc2ccccc2)n1-c1ccccc1)c1ccccc1`, the PGE2 EC50 with compound was 0.74 nM (inactive).
`Cc1cc(C)cc(OC2CCCCC2NS(=O)(=O)c2ccccc2)c1` (stereo not given): the PGE2 EC50 with compound was 0.48 nM (inactive).
In the case of `COc1ccccc1C(=O)NC(=S)Nc1cc(C(=O)O)ccc1C` it was 0.34 nM (inactive); in that of `C=CCOc1ccccc1CNc1ccccc1C`, 0.32 nM (inactive); in that of `Cc1cc(SCC(=O)NCCC2=CCCCC2)nc2ccccc12`, 0.21 nM (inactive).
The figure for `CCCc1cc(=O)n2[nH]c(NCc3cccs3)nc2n1` is 0.94 nM (inactive).
Take `N#CN=C1SCCS1`: the PGE2 EC50 with compound was 0.67 nM (inactive).
The figure for `CSc1ncnc2sc(C)c(C)c12` is 0.56 nM (inactive); for `C=CCSc1ncnc2sc(C)c(C)c12` it is 0.85 nM (inactive).
The figure for `CC(C)c1ccc2c(c1)CCC1C(C)(C(N)=O)CCCC21C` (stereo not given) is 0.38 nM (inactive); for `Cn1c(/C=C/N(Cc2ccccc2)c2ccccc2)c([N+](=O)[O-])c(=O)n(C)c1=O` it is 0.45 nM (inactive).
